Records with an inconclusive call do not appear. Calls of active or inactive are those of the source. Rule for the calls, unless noted: active = hit-call score of the fitted dose curve at least 0.9, where 1 is the maximum; inconclusive = response in the unintended direction; inactive = score below 0.9.

From PubChem BioAssay (EPA / NIEHS) come the findings set out here.

The target of test [1] is Glucocorticoid receptor (Homo sapiens) (UniProt P04150). The test can be described thus: ATG_GR_TRANS: Attagene TRANS-FACTORIAL HepG2 Assay for human Glucocorticoid Receptor (GR) (AID 2282978).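 Note: activators score as hits since higher reporter transcript over DMSO is fitted.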 The following applies: HepG2 Attagene TRANS GR reporter, mRNA transcription. In outline:
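Transient MRTU transfection of HepG2 (GAL4-UAS reporters, exogenous NR-GAL4 chimeras), 24 h dosing. Readout: reporter transcript via RT-PCR + capillary electrophoresis fluorescence. Positive direction vs DMSO baseline.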

The target in test [2] is Oxysterols receptor LXR-beta (Homo sapiens) (UniProt P55055). The test can be described thus: ATG_LXRb_TRANS: Attagene TRANS-FACTORIAL HepG2 Assay for human Liver X Receptor beta (LXRb) (AID 2282981). The note with it: HepG2 Attagene TRANS GAL4-LXRb reporter, mRNA. In outline: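 Measures induction of a Gal4-driven reporter transcript in HepG2 cells expressing an exogenous LXRb-Gal4 fusion. Cells are exposed to compound for 24 h before RNA isolation and RT-PCR with capillary electrophoresis detection.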
Oxysterols receptor LXR-beta (Homo sapiens), sequence (P55055 whole entry, looked up, the tested form may be a part): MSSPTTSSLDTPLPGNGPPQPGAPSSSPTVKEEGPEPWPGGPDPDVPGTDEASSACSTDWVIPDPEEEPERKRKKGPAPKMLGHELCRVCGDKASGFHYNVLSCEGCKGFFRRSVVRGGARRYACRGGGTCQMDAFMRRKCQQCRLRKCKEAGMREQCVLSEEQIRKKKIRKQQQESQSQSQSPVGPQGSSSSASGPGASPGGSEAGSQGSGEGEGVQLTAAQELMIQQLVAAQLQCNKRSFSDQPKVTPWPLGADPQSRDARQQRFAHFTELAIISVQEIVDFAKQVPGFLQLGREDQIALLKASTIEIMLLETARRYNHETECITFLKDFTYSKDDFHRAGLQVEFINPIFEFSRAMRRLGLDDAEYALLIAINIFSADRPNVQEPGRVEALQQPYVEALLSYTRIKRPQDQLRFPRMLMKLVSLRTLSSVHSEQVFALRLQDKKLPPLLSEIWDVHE

Test [3] concerns the target Hepatocyte nuclear factor 4-alpha (Homo sapiens) (UniProt P41235). The test can be described thus: ATG_HNF4a_TRANS: Attagene TRANS-FACTORIAL HepG2 Assay for human Hepatocyte Nuclear Factor 4 alpha (HNF4a) (AID 2282982). The following applies: HepG2 HNF4a transactivation reporter, mRNA readout. The procedure, abridged:
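In this trans-factorial format, a chimeric HNF4a-GAL4 fusion drives a GAL4-UAS reporter in transfected HepG2 liver cells. After 24 h treatment, reporter mRNA induction is measured by RT-PCR with capillary electrophoresis, relative to DMSO.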

A short description of test [4]: ATG_M_06_TRANS: Attagene TRANS-FACTORIAL HepG2 Assay for M06 Transcription Factor (Internal Marker) (AID 2282983). The note with it: HepG2 Attagene TRANS M06 internal marker reporter. The procedure, abridged: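 Multi-reporter-transfected HepG2, 24 h treatment; reporter transcripts quantified via RT-PCR, primer-extension labelling and CE. DMSO-normalized gain-of-signal fit.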

The nature of test [5]: ATG_M_32_TRANS: Attagene TRANS-FACTORIAL HepG2 Assay for M32 Transcription Factor (Internal Marker) (AID 2282984).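 Note: transcript level of a background control reporter unit measured by RT-PCR and capillary electrophoresis.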 The note with it: HepG2 Attagene TRANS M32 internal marker reporter. The procedure, abridged: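 After 24 h dosing of transfected HepG2 cells, total RNA was reverse-transcribed, reporter sequences PCR-amplified, 6-FAM labelled by primer extension and HpaI-digested before capillary electrophoresis. Signal increase over DMSO was fitted.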

The target in test [6] is Nuclear receptor subfamily 4 group A member 2 (Homo sapiens) (UniProt P43354). The test can be described thus: ATG_NURR1_TRANS: Attagene TRANS-FACTORIAL HepG2 Assay for human Nuclear Receptor Related Protein 1 (NURR1) (AID 2282985). The following applies: HepG2 Attagene TRANS reporter, mRNA readout. The procedure, abridged: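 Chimeric NR-Gal4 fusion activity measured in HepG2 after 24 h treatment. Reporter transcripts detected by RT-PCR and capillary electrophoresis fluorescence; positive-direction curve fitting against DMSO.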
Nuclear receptor subfamily 4 group A member 2 (Homo sapiens), sequence (P43354 whole entry, looked up, the tested form may be a part): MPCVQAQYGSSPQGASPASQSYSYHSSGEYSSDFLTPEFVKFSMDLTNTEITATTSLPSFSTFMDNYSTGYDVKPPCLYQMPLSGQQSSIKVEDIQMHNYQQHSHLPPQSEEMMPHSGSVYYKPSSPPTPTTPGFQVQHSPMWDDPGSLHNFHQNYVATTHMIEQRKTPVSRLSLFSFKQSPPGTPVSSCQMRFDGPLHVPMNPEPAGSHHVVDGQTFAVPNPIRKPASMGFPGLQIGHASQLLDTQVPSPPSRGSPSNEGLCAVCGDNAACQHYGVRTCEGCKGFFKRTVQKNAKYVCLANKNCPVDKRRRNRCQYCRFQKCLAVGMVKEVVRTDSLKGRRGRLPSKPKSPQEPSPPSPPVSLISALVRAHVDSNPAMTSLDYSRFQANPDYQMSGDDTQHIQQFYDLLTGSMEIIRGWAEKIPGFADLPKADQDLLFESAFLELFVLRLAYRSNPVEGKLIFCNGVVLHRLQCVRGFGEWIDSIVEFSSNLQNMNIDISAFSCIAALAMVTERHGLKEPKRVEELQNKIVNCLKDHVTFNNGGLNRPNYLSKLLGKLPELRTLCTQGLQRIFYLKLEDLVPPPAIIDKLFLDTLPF

Test [7] concerns the target Transcriptional activator Myb (Homo sapiens) (UniProt P10242). The test can be described thus: ATG_Myb_CIS: Attagene CIS-FACTORIAL HepG2 Assay for human Myeloblastosis (Myb) Proto-Oncogene Transcription Factor (AID 2282986; active = hit-call score of the fitted dose curve at least 0.9, where 1 is the maximum; inactive = score below 0.9). The following applies: HepG2 Attagene CIS-FACTORIAL Myb reporter transcription; actives raise or lower the signal. The procedure, abridged:
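HepG2, transient MRTU transfection (cis-element promoters, endogenous TF activity), 24 h compound exposure. Readout: reporter mRNA via RT-PCR, 6-FAM labeling, HpaI digest, capillary electrophoresis. Gain/loss fit vs DMSO.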

Test [8] deals with Oxysterols receptor LXR-alpha (Homo sapiens) (UniProt Q13133). The test can be described thus: ATG_LXRa_TRANS: Attagene TRANS-FACTORIAL HepG2 Assay for human Liver X Receptor alpha (LXRa) (AID 2282980). The note with it: HepG2 Attagene TRANS reporter, LXRa transactivation. In outline:
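In this multiplexed TRANS system, compounds act on HepG2 cells carrying GAL4-UAS reporter units and a receptor-GAL4 fusion for 24 h. Induced reporter RNA is amplified, fluorescently labelled and sized by capillary electrophoresis, with DMSO as baseline.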

The target in test [9] is Nuclear respiratory factor 1 (Homo sapiens) (UniProt Q16656). The test can be described thus: ATG_NRF1_CIS: Attagene CIS-FACTORIAL HepG2 Assay for human Nuclear Respiratory Factor 1 (NRF1) Orphan Gene (AID 2282987; active = hit-call score of the fitted dose curve at least 0.9, where 1 is the maximum; inactive = score below 0.9). The following applies: HepG2 NRF1 cis-element reporter, Attagene multiplex; actives raise or lower the signal. The procedure, abridged: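 Endogenous NRF1-driven reporter transcription measured in transiently transfected human HepG2 liver cells. Readout: reporter mRNA by RT-PCR and capillary electrophoresis with fluorescence detection, 24 h post-dosing. Gain or loss of signal fitted relative to DMSO baseline.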
Nuclear respiratory factor 1 (Homo sapiens), sequence (Q16656 whole entry, looked up): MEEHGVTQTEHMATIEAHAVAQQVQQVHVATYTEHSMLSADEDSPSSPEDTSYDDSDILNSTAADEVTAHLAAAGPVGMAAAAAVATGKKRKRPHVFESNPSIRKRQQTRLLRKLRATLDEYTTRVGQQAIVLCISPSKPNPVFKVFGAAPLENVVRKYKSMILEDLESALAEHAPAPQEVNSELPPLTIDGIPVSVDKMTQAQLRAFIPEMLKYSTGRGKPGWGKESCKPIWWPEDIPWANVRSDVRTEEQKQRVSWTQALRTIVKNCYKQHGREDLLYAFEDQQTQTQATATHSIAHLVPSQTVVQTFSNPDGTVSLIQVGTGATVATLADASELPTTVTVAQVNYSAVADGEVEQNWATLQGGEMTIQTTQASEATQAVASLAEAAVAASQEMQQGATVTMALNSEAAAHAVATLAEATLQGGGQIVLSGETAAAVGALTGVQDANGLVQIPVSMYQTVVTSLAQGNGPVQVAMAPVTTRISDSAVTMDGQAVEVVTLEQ

Glucocorticoid receptor (Homo sapiens), sequence (P04150 whole entry, looked up, the tested form may be a part): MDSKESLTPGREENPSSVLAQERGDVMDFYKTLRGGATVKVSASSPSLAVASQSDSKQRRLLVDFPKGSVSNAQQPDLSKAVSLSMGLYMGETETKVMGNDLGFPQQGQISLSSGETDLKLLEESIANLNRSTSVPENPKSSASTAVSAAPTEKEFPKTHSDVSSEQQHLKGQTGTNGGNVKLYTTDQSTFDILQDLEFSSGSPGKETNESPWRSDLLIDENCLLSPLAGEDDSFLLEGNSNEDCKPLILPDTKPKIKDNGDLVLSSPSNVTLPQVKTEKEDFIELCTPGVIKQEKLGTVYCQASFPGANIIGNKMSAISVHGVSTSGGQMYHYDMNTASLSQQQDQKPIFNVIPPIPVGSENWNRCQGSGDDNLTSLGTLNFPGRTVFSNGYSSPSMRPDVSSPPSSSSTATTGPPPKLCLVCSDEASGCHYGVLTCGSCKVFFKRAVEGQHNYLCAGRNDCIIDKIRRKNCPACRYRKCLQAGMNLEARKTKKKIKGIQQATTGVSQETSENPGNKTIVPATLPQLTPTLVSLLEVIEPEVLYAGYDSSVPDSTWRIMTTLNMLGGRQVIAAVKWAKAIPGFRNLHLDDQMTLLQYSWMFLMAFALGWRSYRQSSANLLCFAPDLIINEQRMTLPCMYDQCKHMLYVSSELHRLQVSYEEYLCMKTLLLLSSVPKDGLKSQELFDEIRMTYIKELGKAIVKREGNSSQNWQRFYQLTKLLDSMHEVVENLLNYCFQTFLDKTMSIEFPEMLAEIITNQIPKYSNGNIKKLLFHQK
Oxysterols receptor LXR-alpha (Homo sapiens), sequence (Q13133 whole entry, looked up, the tested form may be a part): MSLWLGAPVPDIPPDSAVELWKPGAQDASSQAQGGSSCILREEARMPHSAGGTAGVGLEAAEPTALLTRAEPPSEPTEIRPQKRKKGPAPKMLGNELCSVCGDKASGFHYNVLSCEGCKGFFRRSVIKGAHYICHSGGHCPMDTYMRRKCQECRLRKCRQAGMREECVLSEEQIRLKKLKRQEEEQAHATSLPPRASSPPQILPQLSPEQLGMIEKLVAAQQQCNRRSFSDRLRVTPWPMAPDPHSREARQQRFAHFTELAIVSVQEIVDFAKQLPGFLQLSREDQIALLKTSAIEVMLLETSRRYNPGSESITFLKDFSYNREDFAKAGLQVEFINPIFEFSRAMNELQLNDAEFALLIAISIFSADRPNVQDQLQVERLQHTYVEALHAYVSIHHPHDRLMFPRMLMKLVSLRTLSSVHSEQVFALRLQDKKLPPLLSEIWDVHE
Transcriptional activator Myb (Homo sapiens), sequence (P10242 whole entry, looked up): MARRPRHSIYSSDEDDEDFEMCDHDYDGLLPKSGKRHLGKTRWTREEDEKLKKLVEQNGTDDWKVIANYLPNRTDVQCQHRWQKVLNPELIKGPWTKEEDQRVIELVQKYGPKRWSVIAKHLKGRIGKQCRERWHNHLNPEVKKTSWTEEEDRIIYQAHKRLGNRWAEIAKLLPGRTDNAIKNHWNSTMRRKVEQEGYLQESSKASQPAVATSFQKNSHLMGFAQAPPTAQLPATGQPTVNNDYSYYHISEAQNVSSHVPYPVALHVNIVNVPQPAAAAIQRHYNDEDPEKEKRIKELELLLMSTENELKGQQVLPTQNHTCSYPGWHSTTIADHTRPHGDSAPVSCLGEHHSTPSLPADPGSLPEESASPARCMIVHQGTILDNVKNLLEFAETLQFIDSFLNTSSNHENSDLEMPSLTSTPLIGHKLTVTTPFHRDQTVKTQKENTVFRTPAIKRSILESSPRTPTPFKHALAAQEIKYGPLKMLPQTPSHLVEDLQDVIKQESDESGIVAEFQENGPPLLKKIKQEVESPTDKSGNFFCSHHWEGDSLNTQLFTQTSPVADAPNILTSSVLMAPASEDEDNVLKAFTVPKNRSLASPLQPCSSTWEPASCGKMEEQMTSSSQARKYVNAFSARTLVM
Hepatocyte nuclear factor 4-alpha (Homo sapiens), sequence (P41235 whole entry, looked up, the tested form may be a part): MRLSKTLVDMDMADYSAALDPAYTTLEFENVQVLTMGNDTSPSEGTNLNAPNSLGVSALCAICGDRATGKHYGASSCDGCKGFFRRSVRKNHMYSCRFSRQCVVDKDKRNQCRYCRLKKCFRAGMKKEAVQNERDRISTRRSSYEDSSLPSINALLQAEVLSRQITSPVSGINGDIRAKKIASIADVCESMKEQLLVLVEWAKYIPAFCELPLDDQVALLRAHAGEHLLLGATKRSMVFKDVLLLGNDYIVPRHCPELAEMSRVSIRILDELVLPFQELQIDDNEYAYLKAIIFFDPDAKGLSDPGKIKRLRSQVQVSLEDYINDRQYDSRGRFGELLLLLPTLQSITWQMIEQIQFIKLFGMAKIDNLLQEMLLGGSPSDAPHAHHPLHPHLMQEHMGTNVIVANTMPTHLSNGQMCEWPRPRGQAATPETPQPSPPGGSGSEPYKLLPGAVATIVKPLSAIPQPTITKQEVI

As to `O=C(O)CCCCCCCCCC(=O)O`, the call in [1], in test [2], in test [3], in test [4], in [5] and in [6] was inactive. The molecule was classed as inactive in test [7].
On to `CCc1nccnc1C`, for which the outcome in test [1], in test [2], in [3], in test [4], in test [5] and in test [6] was inactive. Moreover, the call in test [7] was inactive.
Turning to `CCOC(=O)CC(C(C)=O)C(C)=O`, the call in test [1], in [8], in [3] and in [9] was inactive.
On to `O=P(O)(O)Oc1ccccc1`, for which the result in test [1], in [2], in test [3], in test [4] and in [9] was inactive.
Take `O=S(=O)(O)c1ccccc1C=Cc1ccc(-c2ccc(C=Cc3ccccc3S(=O)(=O)O)cc2)cc1`: the molecule was classed as inactive in test [1], in test [8], in test [5], in [6], in [7] and in test [9].
As a reminder, the AC50 is the concentration giving half of the maximal activity seen. Consider `FC(F)(F)C(=NOCC1OCCO1)c1ccc(Cl)cc1`, for which the call in [1], in test [2], in test [4], in test [5], in [7] and in [9] was inactive. Also, the concentration at half-maximal activity (AC50) in test [6] is 100 µM (active).
As to `CC1=NC(C)OC1C` (configuration not stated), the result in test [1], in [2], in test [3], in test [5], in test [6] and in test [7] was inactive. Moreover, the call in test [9] was inactive.
As to `O=C1CCCC1`, the molecule was called inactive in test [1], in test [2], in [5], in test [6], in [7] and in test [9].
For the molecule `C=CC(C)(CCC=C(C)C)OC(=O)C(C)C` (configuration not stated), the molecule was classed as inactive in [1], in test [8], in [4], in [6], in test [7] and in test [9].
For `N=c1ccn2c(n1)O[C@H]1[C@H](O)[C@@H](CO)O[C@H]12`, the call in test [1], in [2], in test [3], in [5], in [7] and in test [9] was inactive.
In the case of `Cc1cc(C)c(C(=O)O)c(C)c1`, the molecule was classed as inactive in test [1], in test [2], in [4], in [5], in test [7] and in test [9].
With `CC(C)(Oc1ccc(C2CC2(Cl)Cl)cc1)C(=O)O` (configuration not stated), the molecule was called inactive in test [1], in test [8], in test [4], in [5], in [7] and in test [9].
Consider `CC(=O)OC(C)C`, for which the outcome in test [1], in test [8], in test [4], in test [6], in [7] and in test [9] was inactive.
For the molecule `O=C(c1ccc(O)cc1)c1ccc(O)cc1O`, the outcome in test [1], in test [8], in test [5], in test [6], in test [7] and in test [9] was inactive.
With `CC(C)(C)c1n[nH]c(=O)n(N)c1=O`, the outcome in test [1], in test [2], in [3], in [4] and in test [9] was inactive.
`O=C(Oc1ccccc1)c1ccc2ccccc2c1O`: the call in test [1], in [2], in [3], in test [4], in test [5] and in test [6] was inactive. Besides, the result in test [7] and in test [9] was inactive.
Regarding `NC(CO)(CO)CO`, the call in test [1], in [2], in [3], in [5], in test [6] and in test [7] was inactive. Besides, the result in [9] was inactive.
`CC(C)c1ccc(C=O)cc1`: the molecule was classed as inactive in test [1], in test [2], in test [3], in [4], in test [5] and in test [6]. Further, the call in test [7] and in test [9] was inactive.
Take `CCCCCCCCCCc1ccccc1`: the outcome in test [1], in test [2], in test [4], in [5], in test [6] and in test [7] was inactive. Besides, the outcome in test [9] was inactive.
As for `COCCOCCOCCOCCOC`, the result in [1], in test [2], in test [3], in test [4], in [7] and in [9] was inactive.
Take `O=C1Nc2ccccc2C1(c1ccc(O)cc1)c1ccc(O)cc1`: the call in test [1], in test [2], in test [4], in test [5], in test [7] and in test [9] was inactive.
For `CCOC(=O)c1ccc(N(C)C)cc1`, the call in test [1], in test [2], in test [3], in test [5], in test [6] and in test [7] was inactive. In test [9], the molecule was classed as inactive.
Take `C=CC(=O)OCCOC1C2CCC1C1CC=CC12` (configuration not stated): the molecule was called inactive in test [1], in [2], in test [6], in test [7] and in test [9].
Turning to `NNC(=O)c1cccc(C(=O)NN)c1`, the outcome in test [1], in test [2], in test [3], in test [5], in test [7] and in test [9] was inactive.
Take `C=C(C)[C@@H]1CCC2=CCC[C@@H](C)[C@]2(C)C1`: the outcome in [1], in test [2], in test [4], in test [5], in test [6] and in [9] was inactive.
As for `CC1(C)[C@H]2CC[C@]1(C)C(=O)C2`, the molecule was called inactive in test [1], in test [8], in [4], in [5] and in test [9].
For `O=C(O)CC(C(=O)O)C(CC(=O)O)C(=O)O` (configuration not stated), the result in [1], in [2], in [4], in test [5], in [7] and in test [9] was inactive.
Regarding `CC(=O)Nc1nnc(S(N)(=O)=O)s1`, the molecule was classed as inactive in test [1], in test [2], in test [4], in [5], in test [7] and in test [9].
Consider `C[Si](C)O[Si](C)(C)O[Si](C)(C)O[Si](C)C`, for which the outcome in test [1], in test [2], in test [4], in test [5], in test [6] and in test [7] was inactive.
With `CNC(=S)N(C)C`, the call in test [1], in [2], in test [3], in test [7] and in test [9] was inactive.
On to `CC(C)c1ccc(C#N)cc1`, for which the result in test [1], in test [8], in [7] and in test [9] was inactive.
In the case of `CCOC(F)(F)C(F)(F)C(F)(F)C(F)(F)F`, the molecule was classed as inactive in test [1], in test [8], in test [4], in [5], in test [6] and in test [7]. The result in test [9] was inactive.
`Nc1ccc(Cl)cc1Cl`: the call in test [1], in test [2], in [4], in test [5], in test [6] and in test [7] was inactive.
For `COC(=O)/C=C\C(=O)O`, the outcome in test [1], in test [2], in [3], in test [4], in test [7] and in test [9] was inactive.
